This note sets out measurements from PubChem BioAssay AID1379 (National Center for Advancing Translational Sciences (NCATS), 2008).

Out of some 200,000 compounds screened, about 560 (0.28%) were called active. The entries come from a sample that favours actives as a whole. Where a call stands in place of a potency, no number is given. A number with no mark means an inactive call. The call rests on the fitted dose curve; in most records, active means well fitted inhibition curve with a large enough effect; inconclusive means small, poorly fitted or top-dose-only effect; inactive means flat fitted curve, though single readings scatter.
Potency means the concentration at half of the fitted maximal effect.

The target in this assay is Luciferin 4-monooxygenase (Photuris pensylvanica) (UniProt Q27757). The assay is described as follows: Counterscreen for Luciferase (Kinase-Glo TM) Inhibition. Further: nearly all actives have a fitted effect of over 60% in size. The note with it: ATP luminescence, 8 min; series mostly up to 38.3 µM. How it is done:
NCGC Assay Overview: NIH Molecular Libraries Screening Centers Network [MLSCN] NIH Chemical Genomics Center [NCGC] MLSCN Grant: None Luciferase (Kinase-Glo, Promega Corporation) was assayed for its ability to generate light using ATP and luciferin as substrates. The ATP concentration in the assay (10 uM) was within the linear range of enzyme activity for the assay conditions used.
NCGC Assay Protocol Summary: Four uL of substrate mix (final concentration, 50 mM imidazole pH 7.2, 50 mM KCl, 7 mM MgCl2, 10 uM ATP, 0.01% Tween 20, 0.05% BSA) was dispensed into white 1536 well plates. Twenty-three nL of compound was delivered by a pin tool and 2 uL of luciferase detection mix (Kinase-Glo, Promega)) was added. Following 8-minute incubation at ambient temperature, luminescence was measured by a ViewLux (Perkin Elmer) at 5 seconds exposure/plate.
On the technique in general: A counterscreen serves to expose hits that act by an unwanted route or on another target.
As to `CCCCS(=O)(=O)N1C2=NC(C(=O)OC)=C(C(=O)OC)[C@@H]3N(Cc4ccccc4)c4ccccc4[C@]23C[C@H]1C(=O)OC`, the activity change, negative = inhibition was -7.24% [at 7.66 µM].

`COc1ccc(/C=C2\NC(=O)[C@@H]3Cc4ccccc4CN3C2=O)cc1`: the activity change, negative = inhibition result is “inactive”. Turning to `CCOC(=O)C1C/C(=C\C(C)=O)c2cccc(C(F)(F)F)c2O1` (stereo unspecified), the activity change, negative = inhibition entry is “inactive”. Same read-out and setting: in the case of `C=CCC1CCC(=O)N2CCCC12` (stereo unspecified) it was “inactive”; in that of `C[C@H]1Cc2c(-c3ccccc3)nc3c(c2CO1)CN(S(=O)(=O)c1ccc(Cl)c2nonc12)CC3`, -6.5% [at 7.66 µM]. Turning to `COc1cccc(/C=N\NC(=O)C2=NNC(=O)C2C)c1O` (stereo unspecified), the Potency is 12.6 µM (active).

As for `COc1ccccc1C(=O)NNC(=O)c1ccc(NC(=O)c2ccccc2)cc1`, the activity change, negative = inhibition result was “inactive”. On the same count and under the same terms, in the case of `COc1cc(OC)c2c(c1)OC(=O)CC2c1cc(OC)c(OC)c(OC)c1` (stereo unspecified) it was “inactive”. The same measure, in the same setting: in the case of `Cc1ccnc(NC(=O)c2ccc(NC(=O)c3ccco3)cc2)c1` it was “inactive”; in that of `COc1ccccc1CNC(=O)c1ccc(SC)cc1OC`, “inactive”.

Turning to `Cc1ccc(-c2cccc([C@H]3[C@@H]4C=CC[C@@H](C)[C@@H]4C(=O)N3Cc3ccccc3)c2)cc1`, the activity change, negative = inhibition result was “inactive”. Still for that read-out and setting: in the case of `NNc1nnc(NN)c2ccccc12` it was “inactive”; in that of `CC1=C(/C=C/C(C)=C/C=C/C(C)=C/C=C/C=C(C)/C=C/C=C(C)/C=C/C(=O)[C@]2(C)C[C@@H](O)CC2(C)C)C(C)(C)C[C@H](O)C1`, “inactive”; in that of `CCN1C(=O)N[C@@H](CCc2ccccc2)C(C(=O)OC)=C1C`, 0.314% [at 7.66 µM].

Regarding `COc1nc(-c2ccc(Cl)cc2)ccc1-c1noc(-c2cccs2)n1`, the activity change, negative = inhibition entry is “inactive”. On to `Cn1c(-c2ccco2)nc2cc3ccccc3cc21`, for which the Potency is 12.6 µM (active). As to `OC[C@H]1O[C@@H](n2cnc3c(N[C@H]4CC5CCC4C5)ncnc32)[C@H](O)[C@@H]1O` (stereo partly specified), the activity change, negative = inhibition entry is “inactive”.

For `CCCCCCCC1=Cc2ccc(F)cc2C(C(C(=O)OC)C(=O)OC)N1C(=O)OC` (stereo unspecified), the activity change, negative = inhibition result was “inactive”. Same read-out and setting: in the case of `Cc1ccc(NC(=O)O[C@@H]2C(=O)c3cc(Br)ccc3O[C@H]2c2ccc3c(c2)OCO3)cc1Br` it was “inactive”. With `C[C@H]1Cc2c(COc3ccccc3)nc3c(c2CO1)CN(C(=O)NCc1ccco1)CC3`, the activity change, negative = inhibition is -0.257% [at 7.66 µM]. `Brc1ccc(C2=NCCC(c3ccccc3)O2)cc1` (stereo unspecified): the activity change, negative = inhibition entry is “inactive”.

As for `COC(=O)C(C(=O)OC)[C@@H](NC=O)c1ccccc1`, the activity change, negative = inhibition result was “inactive”. The same measure, in the same setting: in the case of `O=C(NCc1ccco1)O[C@@H]1C(=O)c2cc(Br)ccc2O[C@H]1c1ccc2c(c1)OCO2` it was “inactive”; in that of `CC1(OC(=O)c2ccc(Cl)nc2)C(=O)Cc2cc(-c3ccsc3)ncc2C1=O` (stereo unspecified), -0.318% [at 7.66 µM]. `NC1CCN(O)C1=O` (stereo unspecified): the activity change, negative = inhibition result was “inactive”. On to `Cc1cn(C2OC[C@@H](O)[C@@H]2CO)c(=O)[nH]c1=O` (stereo partly specified), for which the activity change, negative = inhibition result was “inactive”. Take `O=C1OCCN1C(=O)[C@H]1[C@H](c2ccccc2)C(c2ccc(F)cc2)=NN1c1ccccc1`: the activity change, negative = inhibition entry is “inactive”. Still for that read-out and setting: to `O=C(O)C[C@@H]1NC(=O)[C@H](Cc2ccccc2)NC1=O` belongs “inactive”; to `CCCCCCCC/C=C\CCCCCCCC(=O)OC[C@H](CO)OC(C)=O`, “inactive”; to `C[C@H]1Cc2c(COc3ccccc3)nc3c(c2CO1)CN(C(=O)Nc1cccc(C#N)c1)CC3`, -0.91% [at 7.66 µM]. Same read-out and setting: to `COc1cccc(-c2cc(=O)c3cc(NC(=O)c4ccc(C)cc4)ccc3[nH]2)c1` belongs “inactive”; to `COc1ccc(-c2nc3c(c4c2C[C@H](c2ccccc2)OC4)CN(S(=O)(=O)c2c(C)noc2C)CC3)c(C)c1`, -5.25% [at 7.66 µM]; to `CC(C)C1=CC2=CC[C@H]3[C@](C)(C(=O)O)CCC[C@]3(C)C2CC1` (stereo partly specified), “inactive”. Consider `COC(=O)C(C(=O)OC)C1c2ccccc2C=C(C2CC2)N1C(=O)OC` (stereo unspecified), for which the activity change, negative = inhibition entry was “inactive”.

For `COc1ccc(-c2c(C)cc3oc(=O)cc(-c4ccccc4)c3c2C)cc1F`, the activity change, negative = inhibition result was “inactive”. As to `COc1ccc(C(=O)Nc2ccc3c(c2)OCO3)cc1OC`, the Potency is 12.6 µM (active). For `C=C(C(C)=O)C(O)c1cccs1` (stereo unspecified), the activity change, negative = inhibition result is “inactive”. For `CC1(OC(=O)CCc2ccccc2)C(=O)C=C2C=C(c3ccc(C#N)cc3)N(CCc3ccccn3)C=C2C1=O` (stereo unspecified), the activity change, negative = inhibition is -6.83% [at 7.66 µM].

`CCCCCCCCCCCCCCCCO`: the activity change, negative = inhibition result was “inactive”. Still for that read-out and setting: to `COC(=O)C1=C(C(=O)OC)[C@@H]2N(Cc3ccccc3)c3ccccc3[C@@]23C[C@@H](C(=O)OC)N(S(=O)(=O)c2ccc(C(F)(F)F)cc2)C3=N1` belongs -5.51% [at 7.66 µM]; to `O=C(C[n+]1ccccc1)N/N=C/c1ccc(O)cc1`, “inactive”; to `COC(=O)CCCC1=CC2=CC(=O)C(C)(OC(=O)c3cccs3)C(=O)C2=CN1CC(C)C` (stereo unspecified), -3.18% [at 7.66 µM]. With `c1ccc(-c2noc(-c3cccs3)n2)nc1`, the Potency is 12.6 µM (active).

Regarding `CC(=NCc1ccco1)c1c(C(F)(F)F)[nH]n(-c2nc3ccccc3s2)c1=O`, the Potency is 8.91 µM (active).

For the compound `C=CCN1C=C2C(=O)C(C)(OC(=O)CCc3ccccc3)C(=O)C=C2C=C1c1ccc(C#N)cc1` (stereo unspecified), the activity change, negative = inhibition was -4.17% [at 7.66 µM].

Turning to `COC1(C2=NCCN2)COc2ccccc2O1` (stereo unspecified), the activity change, negative = inhibition entry is “inactive”.
